Sampled rows, rich in hits. Any-hit rate of the full collection: about 4.9%.
HSF-1 act = HSF-1 activators, primary screen, NIH3T3-HGL cells, MG132 stress, luminescence, single point. NIH3T3-HGL HSF-1 luciferase reporter, 8 h; 100% = twice DMSO control signal. activation, % at 9 µM. 1.7% of 300,000 active. AID 504408, 2011;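 active means mean replicate activation of at least 50% with a set share of replicates each reaching 50%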;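 further: 0% = median of the neutral control wells and 100% = twice that signal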
Platelet DG rel = inhibitors of platelet dense granule secretion, primary screen, cell-based, MLPCN, human platelets | human platelet-rich plasma, SFLLRN dense granule ATP release, luminescence | inhibition, %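 (compounds screened at 7.5 µM in platelet-rich plasma)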 | 0.22% of 300,000 active | AID 1663, 2009;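 active means mean replicate score, as percent of positive control, at or above 50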
dFosB activator = activators of delta FosB homodimer, primary screen, biochemical, fluorescence polarization, TAMRA-CDK5 oligo, single point. activation, % at 25 µM. purified delta FosB; percent of positive-control signal above neutral wells. 0.99% of 340,000 active. Protein FosB (Mus musculus), P13346;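 active means mean activation above about 17%, with every replicate also reaching it, limit read from the data, passing the limit was not always enough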
Target sequence (P13346 whole entry, looked up): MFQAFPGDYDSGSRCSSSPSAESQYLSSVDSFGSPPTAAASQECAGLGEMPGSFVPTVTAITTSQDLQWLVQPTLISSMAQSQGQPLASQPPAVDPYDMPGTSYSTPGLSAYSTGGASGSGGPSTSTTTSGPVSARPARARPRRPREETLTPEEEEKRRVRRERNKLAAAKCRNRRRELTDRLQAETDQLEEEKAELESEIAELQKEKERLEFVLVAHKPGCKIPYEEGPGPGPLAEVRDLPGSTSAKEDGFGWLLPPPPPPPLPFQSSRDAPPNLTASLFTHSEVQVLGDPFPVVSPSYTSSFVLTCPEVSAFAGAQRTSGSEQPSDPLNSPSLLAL
MPTP block = mitochondrial permeability transition pore inhibitors, primary screen, biochemical, isolated mouse mitochondria, absorbance. Ca2+ swelling absorbance, 30 min. inhibition, % at 10 µM. 1.4% of 360,000 active. AID 602449, 2012;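 active means inhibition of 50% or more, scaled per plate between neutral and stimulator controls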;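 further: 0% = DMSO wells given calcium and 100% = 1 mM EGTA wells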
HSP90 inh = HSP90 inhibitors, primary screen, cell lysate, luminescence; AID 1789, 2009; Rabbit reticulocyte lysate, luciferase refolding luminescence, 3 h; inhibition, % at 5.6 µM; 0.91% of 290,000 active;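 active means inhibition above the screen-wide mean plus 3 SD, computed separately per campaign, cut at about 16% in these data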;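 further: 0% = DMSO wells and 100% = 60 µM geldanamycin wells; inhibitors lower the luminescence because luciferase stays unfolded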
HSF1 inhib = HSF1 inhibitors in luciferase reporter cells, primary screen, cell-based, NIH3T3, luminescence | NIH3T3-HGL HSE-luciferase, MG132-induced, luminescence 8 h; hits give low values | activity change, negative = inhibition, % at 7.5 µM (by protocol) | 0.77% of 300,000 active;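 active means more than half of replicate wells show activity change below -50%, luminescence cut by over half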;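 further: luciferase reports HSF-1 transcriptional activity via heat shock element; 0% = median of DMSO wells and -100% = zero luminescence signal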
Active calls of the source: *.

Screening COC(=O)/C(C#N)=C/c1c(N2CCN(c3ccccc3)CC2)nc2ccccn2c1=O returned HSF-1 act 36, Platelet DG rel -11, dFosB activator 6, MPTP block -1, HSP90 inh -1 and HSF1 inhib 32.
For CCOC(=O)c1csc(NC(=O)c2ccc(OC)c(OC)c2)n1 the results were HSF-1 act -8, Platelet DG rel -6, dFosB activator -6, MPTP block -2, HSP90 inh 5 and HSF1 inhib -10.
Screening O=C(O)c1cccc2c(/C=N/Nc3ccccn3)c[nH]c12 returned HSF-1 act -11, Platelet DG rel 25, dFosB activator 4, MPTP block 2, HSP90 inh 6 and HSF1 inhib -14.
For COc1ccc(N2CCN(C3CCCN(C(=O)c4cccc(C)n4)C3)CC2)cc1 (stereo not drawn) the results were HSF-1 act -3, Platelet DG rel 3, dFosB activator -8, MPTP block 1, HSP90 inh -5 and HSF1 inhib -3.
Screening CC(C)c1onc(C(=O)N2CCN(C(c3ccccc3)c3ccccc3)CC2)c1[N+](=O)[O-] returned HSF-1 act -62, Platelet DG rel -2, dFosB activator 4, MPTP block -2, HSP90 inh 6 and HSF1 inhib -57*.
For CCN(CC)C(=O)c1ccccc1NS(=O)(=O)c1ccc(C)cc1 the results were HSF-1 act -10, Platelet DG rel -1, dFosB activator 2, MPTP block 0, HSP90 inh -1 and HSF1 inhib -8.
`NNC(=O)c1ccc(Cn2cc(Br)cn2)o1` gave HSF-1 act 8, Platelet DG rel 3, dFosB activator -6, MPTP block 2, HSP90 inh 0 and HSF1 inhib 0.
CC(=O)c1sc(Nc2ccc3c(c2)OCO3)nc1C was read as MPTP block 0.
For CC1CCCCC1NC(=O)CSc1ncnc2sccc12 (stereo not drawn) the results were MPTP block -1.
For CN(CC(=O)Nc1cccc(F)c1)C(=O)CN1C(=O)C2CC=CCC2C1=O (stereo not drawn) the results were HSF-1 act -9, Platelet DG rel -4, dFosB activator 5, MPTP block -2 and HSF1 inhib -1.
CCN1CCN(CCCNC(=O)c2ccc3c(Cl)c4c(nc3c2)CCCC4)CC1 was read as HSF-1 act 97*, Platelet DG rel -4, dFosB activator -36, MPTP block -2, HSP90 inh 4 and HSF1 inhib 73.
For COc1ccc(C2=NN(C(C#N)c3ccc(OC)cc3)C(c3ccccc3)C2)cc1 (stereo not drawn) the results were HSF-1 act 64*, Platelet DG rel -9, dFosB activator -4, MPTP block 0, HSP90 inh 4 and HSF1 inhib 42.
For CC(C)CCN1CCC[C@]2(N[C@H](c3ccc(C(F)(F)F)cc3)[C@@H]3C(=O)N(Cc4ccccc4)C(=O)[C@@H]32)C1=O the results were MPTP block 1.
Screening Cn1c(CSc2nc3ccccc3s2)nc2ccccc21 returned HSF-1 act 76*, Platelet DG rel 5, dFosB activator -9, MPTP block 1, HSP90 inh 0 and HSF1 inhib 60.
`CCOc1ccc(-n2nnnc2-c2nc3ccccc3s2)cc1` gave HSF-1 act -65, Platelet DG rel 0, dFosB activator -1, MPTP block 1, HSP90 inh 12 and HSF1 inhib -57*.
COc1ccc(N=NC2=C(O)CC(C)(C)CC2=O)cc1 was read as HSF-1 act 58*, Platelet DG rel -12, dFosB activator 2, MPTP block 1, HSP90 inh -3 and HSF1 inhib 45.
Screening CCOC(=O)COc1ccc2ccccc2c1/C=C/[N+](=O)[O-] returned HSF-1 act 177*, Platelet DG rel -3, dFosB activator -7, MPTP block 1, HSP90 inh 1 and HSF1 inhib 139.
`COCCN(CC(=O)NC1CCCCC1)C(=O)/C=C/C(=O)c1ccc(OC)cc1O` gave HSF-1 act -85, Platelet DG rel 37, dFosB activator -3, MPTP block -1, HSP90 inh -2 and HSF1 inhib -83*.

Screening results deposited in PubChem by several laboratories.
